The results in this text go back to PubChem BioAssay (Tox21).

Activity calls are given as the source filed them. Calls follow the shape of the dose curve; as a rule, active = well fitted curve in the direction sought with a large enough effect in the repeat runs; inconclusive = weak or mixed curves; inactive = flat fitted curve, though single readings scatter.

The test in a line: qHTS assay to test for compound auto fluorescence at 590 nm (red) in HepG2 cells (AID 720674). The following applies: HepG2 autofluorescence, red 540/590 nm, 1 h; series mostly up to 91.3 µM. The source says: U.S. Tox21 Program National Center for Advancing Translational Sciences [NCATS] NIH Chemical Genomics Center [NCGC] U.S. Environmental Protection Agency [EPA] National Institutes of Environmental Health Sciences [NIEHS] National Toxicology Program [NTP] U.S. Food and Drug Administration [FDA] Tox21 Assay Overview: Compound auto fluorescence often interferes with screening of the compound library against various biological targets and signaling pathways. Some of these compounds may have fluorophoric properties. Such properties may interfere with the assay outputs resulting in false positives and/or negatives. To decrease such complications and ensure the compound activities are relevant in terms of biological response, the Tox21 10K compound library was screened for auto fluorescence. From the fluorophores used as reporter signals in our screening assays, the auto fluorescence equivalencies of compounds against three fluorophores have been evaluated: Triamterene, Fluorescein and Rose Bengal sodium for blue, green and red fluorescence, respectively. The fluorescence intensities were measured using Excitation/Emission wavelengths at 405/460nm, 485/535nm and 540/590nm for blue, green and red labels, respectively. This assay includes the red fluorescence data.
Tox21 Assay Protocol Summary: 2,000 HepG2 cells in 5 uL of culture medium (MEM containing 10% FBS) per well were dispensed into black wall/clear bottom 1536-well plates using a Multidrop Combi Dispenser (ThermoFisher Scientific, Waltham, MA). The assay plates were incubated overnight at 37 C to allow cell attachment to the well bottom, followed by the transfer of 23 nL compound or DMSO vehicle by a pintool work station (Kalypsys , San Diego, CA). After the assay plates were incubated for 1 hr at 37 C and 5% CO2, fluorescence intensities in the assay plates were measured by an Envision (PerkinElmer, Shelton, CT) plate reader using three labels for measuring blue, green and red fluorescence at […] 460, 535 and 590 nm respectively.
As for `Nn1cnnc1`, the outcome was inactive.

Turning to `c1ccc(NNc2ccccc2)cc1`, the compound was called inactive.

For `O=P(Oc1ccccc1)(Oc1ccccc1)Oc1ccccc1`, the result was inactive.

As to `CC(C)N(C(=O)SCC(Cl)=C(Cl)Cl)C(C)C`, the compound was called inactive.

For `Brc1ccc(Oc2cc(Br)c(Br)cc2Br)c(Br)c1`, the compound was classed as inactive.

Consider `N#Cc1cc(Br)c(O)c(Br)c1`, for which the compound was classed as inactive.

With `CCCCN(CC)c1c([N+](=O)[O-])cc(C(F)(F)F)cc1[N+](=O)[O-]`, the compound was called inactive.

`Nc1ccncc1`: the call was inactive.

`O=S(=O)(Oc1ccc(Cl)cc1)c1ccc(Cl)cc1`: the call was inactive.

As for `Cc1ccc(N)c(N)c1`, the result was inactive.

`c1cc(OCC2CO2)ccc1Cc1ccc(OCC2CO2)cc1` (stereo not given): the outcome was inactive.

As to `CCCCN(CCCC)N=O`, the outcome was inactive.

For the compound `CC(C)C(=O)OCC(C)(C)C(OC(=O)C(C)C)C(C)C` (stereo not given), the result was inactive.

Take `CCN(CC)C(=O)SCc1ccc(Cl)cc1`: the call was inactive.

Consider `O=[N+]([O-])c1ccc(O)c([N+](=O)[O-])c1`, for which the compound was called inactive.

Regarding `Cc1ccc(OP(=O)(Oc2ccc(C)cc2)Oc2ccc(C)cc2)cc1`, the compound was called inactive.

As to `O=C(CCl)c1ccccc1`, the compound was classed as inactive.

On to `C=CCc1ccc2c(c1)OCO2`, for which the outcome was inactive.

For `CCOC(=S)S`, the result was inactive.

`CCC(CC)Nc1c([N+](=O)[O-])cc(C)c(C)c1[N+](=O)[O-]`: the outcome was inactive.

Turning to `CCCCC(CC)COC(=O)c1ccc(C(=O)OCC(CC)CCCC)c(C(=O)OCC(CC)CCCC)c1` (stereo not given), the call was inactive.

On to `c1ccc(P(c2ccccc2)c2ccccc2)cc1`, for which the compound was called inactive.

Turning to `Nc1ccc(-c2ccccc2)cc1`, the outcome was inactive.

On to `O=[N+]([O-])c1cccc2ccccc12`, for which the outcome was inactive.

Turning to `CNC(=O)N(C)c1nnc(C(C)(C)C)s1`, the outcome was inactive.

As for `Oc1cc(Cl)c(Cl)cc1Cl`, the outcome was inactive.

On to `C[C@]12CCC(=O)C[C@@H]1CC[C@@H]1[C@@H]2CC[C@]2(C)[C@@H](O)CC[C@@H]12`, for which the result was inactive.

On to `c1nc[nH]n1`, for which the result was inactive.

In the case of `NCc1cccnc1`, the outcome was inactive.

In the case of `CC(C)(c1cc(Cl)c(O)c(Cl)c1)c1cc(Cl)c(O)c(Cl)c1`, the compound was classed as inactive.

With `CC(C)(C)c1ccccc1O`, the outcome was inactive.

On to `CCCCCc1cc(O)cc(O)c1`, for which the call was inactive.

Turning to `CN(C)c1ccc(C(=O)c2ccc(N(C)C)cc2)cc1`, the compound was called inactive.

Regarding `NNC(N)=S`, the result was inactive.

For `O=C(O)C(F)(F)C(F)(F)C(F)(F)C(F)(F)C(F)(F)C(F)(F)C(F)(F)F`, the call was inactive.

Consider `NNC(=S)NN`, for which the call was inactive.

Consider `CC(C)NC(C)C`, for which the result was inactive.

Take `Nc1ccc(Cl)cc1N`: the outcome was inactive.

For the compound `CNC(=O)Oc1cccc2c1OC(C)(C)O2`, the outcome was inactive.

As for `CCN(CC)C(=O)/C(Cl)=C(\C)OP(=O)(OC)OC`, the outcome was inactive.
